Assay outcomes deposited in PubChem BioAssay by National Center for Advancing Translational Sciences (NCATS).
ERG-DNA inh – qHTS for Small Molecule Inhibitors of the ERG Ets/DNA interaction; Potency, µM (titrated, usually from 76.9 µM), for inactives: at the top dose FP activity, negative = inhibition, hits mostly inhibitors; Transcriptional regulator ERG (Homo sapiens), P11308; hit rate 0.028% among 370,000; AID 624246, 2012; fluorescence polarization, His-ERG Ets domain / labelled DNA; active means well fitted inhibition curve with a large enough effect in the polarisation, with a control signal flat; inconclusive means small, poorly fitted or top-dose-only effect, or effect the other way, or a change in a side signal; inactive means no such curve, though single readings can be large or run the other way; the % refers to the polarisation;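 further: polarization taken with two DNA probes labelled with fluorescein and Texas red; % of control where 0% means no effect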
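His-tagged ERG Ets domain (1 uM in the protein solution; 300mM KCl, 50mM Tris-HCl, 1mM EDTA, 1mM DTT, pH 7.5) received compound, then a probe mix of 5 nM fluorescein-DNA and 100nM Texas-615-DNA. Fluorescence polarization was read for both dyes.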
GoLoco inh red – qHTS Assay for Inhibitors of RGS12 GoLoco Motif Activity (Red Fluorophore); Gai1:RGS12 GoLoco peptide FP, rhodamine, 10 min; hit rate 0.44% among 230,000; Potency, µM (titrated, usually from 61.6 µM), without a hit: at the highest dose activity, negative = inhibition, most hits filed as inhibitors; active means well fitted inhibition curve with a large enough effect, not every such curve was filed as active; inactive means no such curve, though single readings can be large or run the other way; further: on the % scale 0 is the no-effect control and ±100 the full control effect; nearly all actives have a fitted effect of over 30% in size
Target sequence (P63096 whole entry, looked up): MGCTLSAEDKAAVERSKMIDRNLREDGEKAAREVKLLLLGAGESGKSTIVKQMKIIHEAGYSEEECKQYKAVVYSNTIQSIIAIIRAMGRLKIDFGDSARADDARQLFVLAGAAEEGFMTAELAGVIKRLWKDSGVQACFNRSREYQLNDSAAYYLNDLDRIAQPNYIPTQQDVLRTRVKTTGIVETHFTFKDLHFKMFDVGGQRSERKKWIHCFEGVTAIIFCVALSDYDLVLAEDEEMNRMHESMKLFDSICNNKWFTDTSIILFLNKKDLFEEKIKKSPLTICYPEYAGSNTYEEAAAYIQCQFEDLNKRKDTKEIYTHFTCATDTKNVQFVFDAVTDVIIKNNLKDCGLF
BRCA1 expr up – qHTS Assay to Identify Small Molecule Activators of BRCA1 Expression. AID 624202, 2012. MCF7-BRCA1-FFLuc reporter, luminescence, 48 h; response scale: scaled: vehicle 0%, 10 µM genistein 100%. hit rate 1.1% among 380,000. Potency, µM (titrated, usually from 46.1 µM), inactives show top-dose activation, actives largely listed as activators; further: nearly all actives have a fitted effect of over 80% in size
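MCF7 cells carrying a BRCA1-firefly luciferase reporter (2000 cells/well, phenol-red free MEM) were attached for 2 h at 37 °C, then given compounds for 48 h. Luminescence was read 15 min after luciferase reagent; activity normalized to genistein (10 microM) and DMSO.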
Apoferritin bind – qHTS Assay for Identification of Novel General Anesthetics; Ferritin light chain (Equus caballus), P02791; Potency, µM (doses to about 77.5 µM), without a hit: top-dose activity change, negative = displacement, hits mostly inhibitors; AID 485281, 2010; hit rate 0.074% among 350,000; apoferritin/1-aminoanthracene competitive binding, fluorescence; further: on the % scale 0 is the no-effect control and ±100 the full control effect; nearly all actives have a fitted effect of over 20% in size
Target sequence (P02791 2-175 limits assumed): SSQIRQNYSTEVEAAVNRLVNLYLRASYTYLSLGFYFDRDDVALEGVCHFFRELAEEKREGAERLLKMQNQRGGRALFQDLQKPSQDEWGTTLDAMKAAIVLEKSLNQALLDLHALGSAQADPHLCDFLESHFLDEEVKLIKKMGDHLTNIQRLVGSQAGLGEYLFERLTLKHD
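Steps: apoferritin (10 uM) was premixed with half-saturated 1-AMA in PBS, compounds were pin-transferred, plates stood 10 min at room temperature, fluorescence was read at 380/535 nm, and curves were fitted with a Hill equation.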
The depositor's hits bear a star; i = inactive; ? = inconclusive; / = no result shown; ! = not confirmed by another sample; [ ] = another dose, or the depositor's remark. Rows were chosen to be rich in hits. Some 1.2% of all compounds tested hit in one or more screens of this group. Unless noted, the call rests on the fitted dose curve; in most records, active means well fitted curve in the direction sought with a large enough effect; inconclusive means small, poorly fitted or top-dose-only effect, or another doubt; inactive means no such curve, though single readings can be large; an effect the other way counts as inactive or inconclusive. Potency means the concentration at half of the fitted maximal effect.

SMILES	ERG-DNA inh	GoLoco inh red	BRCA1 expr up	Apoferritin bind
S=C(Nc1ccccc1)c1ccccn1	-1%	-6%	10µM*	0%
Cc1ccc2oc3nc(C)c(C(=O)O)cc3c(=O)c2c1	5%	32%	2.8µM*	-7%
CCCCCCNc1ccc(/C=C/c2ccnc3ccccc23)cc1	/	/	-24%	/
O=[N+]([O-])c1cccnc1NCCNc1ncc(C(F)(F)F)cc1Cl	-8%	11%	2.5µM*	?
O=C(O)CCC/C=C\C[C@@H]1C(/C=C/[C@@H](O)COc2cccc(C(F)(F)F)c2)[C@@H](O)C[C@@H]1O (stereo not given in full)	/	7%	/	2%
O=c1oc2cc(O)ccc2cc1-c1ccccc1	-7%	/	10µM*	i
COc1ccc(-c2ccc(-c3nnn(CC(=O)N4CCOCC4)n3)cc2)cc1	8%	-5%	1.4µM*	-9%
Cc1ccc(OCc2nc(-c3ccccn3)no2)cc1	/	9%	?	-17%
COCCN1CCN(C(=O)c2ccc3oc(CCCc4ccccc4)nc3c2)CC1	0%	/	13µM*	-13%
COc1ccc(C(=O)Nc2ccc(SC(F)F)cc2)cc1	3%	2%	1.3µM*	-10%
Nc1cc(C(=O)OCC(=O)N2CCOCC2)ccc1Cl	9%	/	70%	9%
C1CCOC1	/	-4%	/	/
O=C(c1cccs1)N1CCc2ccccc21	-10%	4%	7.9µM*	?
O=c1c2c3c(sc2ncn1/N=C/c1ccccc1)CCCC3	-4%	-2%	20µM*	?
COc1ccc(/C=C/C(=O)NC(=S)N2CCN(c3ccccc3OC)CC2)cc1	4%	-7%	4µM*	-19%
CC(=O)N(c1ccc2ccccc2c1)C1SC(=O)N(c2cccc(C)c2)C1=O (stereo not given)	/	/	14%	/
CCC(C)S(=O)(=O)c1oc(-c2cccs2)nc1S(=O)(=O)c1ccccc1 (stereo not given)	1%	/	/	-21%
COc1ccc(CNC(=O)Cn2cccc2C(=O)c2ccccc2)cc1	-3%	/	11µM*	2%
O=C(Nc1ccc(O)cc1)c1ccc(NC(=O)C2CCCO2)cc1 (stereo not given)	8%	/	15%	-11%
COC(=O)C1CCN(CC(=O)Nc2ccc3c(c2)OCCO3)CC1	1%	/	36%	/
COc1ccccc1N1CCN(/N=C/c2ccc([N+](=O)[O-])cc2)CC1	7%	/	5µM*	-6%
COc1ccccc1/C=C/c1cncc(/C=C/c2ccccc2OC)c1	/	/	-59%	/
O.O.[Mn].[Mn].[Mn].[OH-].[OH-]	/	/	/	12%
Cn1nc(-c2ccc(F)cc2)nc2c(=O)n(C)c(=O)nc1-2	/	/	-79%	/
CCOC(=O)c1c(C)c(C(=O)NCc2cccnc2)c(C)n1C	10%	-2%	-6%	-7%
SMILES	ERG-DNA inh	GoLoco inh red	BRCA1 expr up	Apoferritin bind
Cc1[nH]n(-c2ccccc2)c(=S)c1C=Nc1ccc([N+](=O)[O-])cc1	-9%	13µM*	-12%	?
CC(Nc1cc(N2CCCC2)ccc1[N+](=O)[O-])c1ccccc1 (stereo not given)	-7%	7%	-38%	-11%
C1=Cc2ccccc2/C1=C\c1cc2c3c(c1)CCCN3CCC2	/	/	79%	/
COc1ccc(C(=O)Nc2ccc3ccccc3c2)cc1OC	0%	/	5.6µM*	15%
Nc1nc(-c2ccc(-c3ccccc3)cc2)cs1	13%	2%	?	-7%
O=C(Nc1ccccc1)OCc1cc(-c2ccccc2Cl)on1	-3%	2%	8.9µM*	?
CCOC(=O)[C@H](CCc1ccccc1)N[C@@H](C)C(=O)N1[C@H](C(=O)O)C[C@H]2CCC[C@@H]21	/	8.9µM*	/	-1%[29.3 µM]
C/C=C1/C(=O)C[C@@H]2[C@H]3CCC4=CC(=O)CC[C@]4(C)[C@@H]3CC[C@]12C	/	3%	/	5%
O=C(Nc1ccc2c(c1)OCO2)c1ccc2sc([C@@H]3O[C@H](CO)[C@H](O)[C@H](O)[C@H]3O)nc2c1	/	/	5%	/
O=C(OCc1cccc(F)c1)c1ccc2c(c1)-c1ccccc1C2=O	11%	9%	11µM*	-12%
Cc1cccc(NC(=O)c2ccc(OC3CSC3)cc2)c1	/	-3%	11µM*	-19%
COc1ccc(OCCC(=O)N2CCCCC2)cc1	-1%	-1%	11µM*	-1%
O=C(Cc1ccccc1)n1nc(-c2ccco2)nc1SCc1ccccc1	-4%	-7%	11µM*	?
Cc1[nH]n(-c2ccccc2)c(=O)c1C=Nc1ccc(S(=O)(=O)N=C(N)N)cc1	-5%	-3%	0%	-17%
CCCCNC(=O)Cn1c(SCc2cccc(F)c2)nc2ccncc21	/	/	22%	/
Cc1ccccc1OCC(=O)NCC(=O)OCc1ccc2ccccc2c1	/	/	4%	/
O=C(OCc1ccccc1F)c1ccc(-c2nnn(Cc3ccccc3)n2)cc1	-21%	/	/	53%
COc1ccc(OCc2n[nH]c(=S)n2-c2ccc(C)cc2)cc1	5%	6%	-3%	-9%
CC[n+]1ccnc2ccccc21	/	/	-11%	/
CN(C)/C=C(\C#N)C(=O)Nc1ccc(F)c(Cl)c1	-3%	6%	7.9µM*	-3%
C/C(=N/NC(=O)c1cccs1)c1cccc(N)c1	15%	9%	11µM*	-4%
CCOc1ccccc1NC(=O)C(=O)/C=C(\O)c1cc(OC)ccc1OC	9%	7%	-31%	-14%
CC(C)n1cc(/C=C/c2cc[n+](C)cc2)c2ccccc21	17%	/	-41%	74%
COc1cccc2cc(CC(=O)c3ccccc3)c(=O)oc12	-2%	/	10µM*	-7%
CCCS(=O)(=O)c1ncc(Cl)c(C(=O)Nc2sc3c(c2C(=O)NCC)CCCC3)n1	/	/	0%	/
Cc1c(C(=S)Nc2ccccc2)cnn1-c1ccccc1	-4%	-6%	7.9µM*	-19%
CCOC(=O)c1cc2c(=O)c3cc(C)ccc3oc2nc1C	-2%	/	11µM*	-3%
O=c1cc2oc3cc(O)c(O)cc3c(-c3ccccc3O)c-2cc1O	2%	7.9µM*	-32%	80%
Cc1cc([N+](=O)[O-])ccc1NC(=O)c1cc2ccccc2o1	13%	/	7.9µM*	-7%
Cc1ccc(-c2ccc(CCC(=O)O)n2-c2ccc(C(=O)O)cc2)cc1	-5%	/	61%	3%
